# Laboratory results as given in the supplement of paper PMC3545927.
# The other results are listed elsewhere or left out. No count for the full screen is at hand.
# Biological target: furin, P09958
# Assay: furin cleavage Z-score vs untreated control; higher = more cleavage, active = 3.5 or more, inactive = 1 or less, 8 variable residues between constant flanks
# In short: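 Sequencing of released DNA, tagged with adapters by PCR, gave read counts used as abundance. That DNA was freed when purified furin cut N-terminally bead-bound 8-mer peptides fused to a cDNA oligonucleotide, in 0.01 ml reactions at 1:10 enzyme:substrate in 50 mM HEPES pH 7.5 with CaCl2 and NaCl, lasting 7.5, 15 or 30 min. The cleavage Z-score was the lowess-adjusted log count versus furin-free reactions, scaled by median absolute deviation.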
# Sequence of furin, P09958 (P09958 whole entry): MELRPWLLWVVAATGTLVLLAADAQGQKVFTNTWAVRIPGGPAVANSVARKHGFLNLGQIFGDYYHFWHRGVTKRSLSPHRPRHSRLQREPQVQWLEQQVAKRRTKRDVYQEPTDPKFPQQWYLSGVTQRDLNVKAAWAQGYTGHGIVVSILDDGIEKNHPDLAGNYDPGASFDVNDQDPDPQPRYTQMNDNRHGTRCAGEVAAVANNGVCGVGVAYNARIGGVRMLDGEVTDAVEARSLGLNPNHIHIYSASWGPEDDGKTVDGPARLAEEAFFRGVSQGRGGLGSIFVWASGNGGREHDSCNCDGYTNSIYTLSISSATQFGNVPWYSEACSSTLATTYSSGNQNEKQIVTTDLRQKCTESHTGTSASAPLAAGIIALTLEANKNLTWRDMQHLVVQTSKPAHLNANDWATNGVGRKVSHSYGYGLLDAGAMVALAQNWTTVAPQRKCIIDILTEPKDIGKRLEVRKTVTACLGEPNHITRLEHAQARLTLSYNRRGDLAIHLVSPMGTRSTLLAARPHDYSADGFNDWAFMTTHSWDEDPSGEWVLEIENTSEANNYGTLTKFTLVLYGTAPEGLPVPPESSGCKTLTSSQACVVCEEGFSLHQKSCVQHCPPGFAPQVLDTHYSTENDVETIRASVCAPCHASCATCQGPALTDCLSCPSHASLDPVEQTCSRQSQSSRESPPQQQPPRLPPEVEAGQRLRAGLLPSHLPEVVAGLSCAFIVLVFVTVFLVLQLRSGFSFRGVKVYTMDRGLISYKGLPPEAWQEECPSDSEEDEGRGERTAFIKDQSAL
Sequence,furin cleavage Z-score (7.5 min),furin cleavage Z-score (15 min),furin cleavage Z-score (30 min)
CASVWKDLLEAGNASASA [HC1431],-0.463 (inactive),0.374 (inactive),-0.00259 (inactive)
CASSLTVTQLAGNASASA [HC1135],0.41 (inactive),-0.51 (inactive),-0.191 (inactive)
CADVAVLTSMAGNASASA [HC1244],0.796 (inactive),0.438 (inactive),-0.848 (inactive)
CASVPCSAHLAGNASASA [HC2490],0.673 (inactive),0.436 (inactive),1.54
CAASQLSAPSAGNASASA [HC1262],0.172 (inactive),0.594 (inactive),2.91
CATTPCNGSWAGNASASA [HC78],-0.41 (inactive),0.152 (inactive),0.215 (inactive)
CARYISWCLWAGNASASA [HC579],-0.0545 (inactive),0.138 (inactive),0.846 (inactive)
CAEVVTSTWPAGNASASA [HC2259],-1.41 (inactive),-0.126 (inactive),0.24 (inactive)
CALAQRQRRIAGNASASA [FS-347],0.264 (inactive),-0.423 (inactive),0.578 (inactive)
CARPQPQRRAAGNASASA [FS-86],2.58,5.58 (active),5.07 (active)
CAQRQRQRRAAGNASASA [FS-1253],8.09 (active),6.53 (active),6.09 (active)
CARLKRRVKSAGNASASA [FS-2351],4.89 (active),6 (active),4.82 (active)
CARLKRRLVPAGNASASA [FS-2708],2.61,4.61 (active),5.01 (active)
CARLKKKVKQAGNASASA [FS-3196],-1.36 (inactive),-0.919 (inactive),0.354 (inactive)
CAKVCCSMSYAGNASASA [HC1994],1.97,0.312 (inactive),0.855 (inactive)
CARFDRQIFIAGNASASA [FS-2012],-0.31 (inactive),-0.173 (inactive),-0.368 (inactive)
CARSRRGLFAAGNASASA [FS-2816],2.59,2.97,6.66 (active)
CARLRRGLAAAGNASASA [FS-1908],0.841 (inactive),1.22,1.44
CARSRRGIFIAGNASASA [FS-2312],1.57,2.13,4.7 (active)
CAREKRGLFGAGNASASA [FU1],0.425 (inactive),4.29 (active),0.496 (inactive)
CAREKRFTFVAGNASASA [FS-1694],-0.942 (inactive),0.437 (inactive),3.16
CAREKRGPSGAGNASASA [FS-3153],0.65 (inactive),-0.112 (inactive),0.123 (inactive)
CAREKRGWTMAGNASASA [FS-2549],0.613 (inactive),1.51,2.06
CAREKRFCTGAGNASASA [FS-2329],2.75,4.22 (active),4.58 (active)
CAVVCCSMEYAGNASASA [HC2072],-2.66 (inactive),0.354 (inactive),1.04
CAGGRHLIFCAGNASASA [HC854],-0.514 (inactive),-0.469 (inactive),-1.05 (inactive)
CAKQSGENLPAGNASASA [HC949],0.51 (inactive),-0.215 (inactive),-0.135 (inactive)
